Compounds without any hit were thinned out: in the full panel of roughly 83,000, 20% have a hit.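 Cell lines were cultured in 96-well plates, exposed to a single compound concentration, and assessed for percent growth 48 hours later.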 A number with no mark means an inactive call. The source made the active and inactive calls. How the source made its calls: active means growth percent below 10; inactive means the rest.
The compounds below were run on MDA-MB-468 breast (assay: NCI-60 one-dose screen, 48 h (100 = growth as untreated, 0 = no growth, -100 = all killed)). Conditions: 10 µM unless noted.

SMILES | growth
COc1ccc(C(=O)c2cc3c(N)c(C(=O)Nc4ccc(C)cc4)sc3nc2C)cc1 | -16.8% (active)
Nc1ncnc2c1ccn2-c1cccc(NC(=O)c2cccc(C(F)(F)F)c2)c1 | 31.3%
Cc1ccc(C(C(N)=O)C(C(N)=O)c2ccccc2)cc1 (stereo not given) | 105%
CCCCN(CCCC)CCCn1c(=O)c2sc3ncccc3c2n2nnc(-c3ccccc3)c12 | 109%
CCOC(=O)C1=C(NC)OCC1=O | 90.7%
COc1ccc(-c2cc(-c3nnc(SCC(=O)Nc4ccc(/C(C)=N\O)cc4)n3-c3ccccc3)c3cc(OC)ccc3n2)cc1 | 62.4%
COc1ccc(-c2cc(-c3ccc(N(C)C)cc3)nc(NC(=O)c3ccncc3)n2)cc1 | 75.5%
CCCCN(CCCC)CCCOC(=O)c1ccc(N)cc1 | 47.5%
COc1ccc(Nc2[nH]n(C3=Nc4ccccc4Sc4ccccc43)c(=O)c2C#N)cc1 | -3.96% (active)
Clc1nc(Oc2ccccc2)nc(-c2cn(-c3ccccc3)c3ccccc23)n1 | 88.2%
C#Cc1cccc(NC(=O)c2ccc(Cl)cc2Cl)c1 | 102%
CC(=O)Nc1cccc(-n2c(=O)n(C3CC3)c(=O)c3c(Nc4ccc(I)cc4F)n(C)c(=O)c(C)c32)c1 | 77.2%
Cc1cc(=O)[nH]c(NN=C2CCCC2)n1 | 116%
CCNC(=O)C1CCCN1C(=O)C(CCCN=C(N)N)NC(=O)C(CC(C)C)NC(=O)C(CC(C)C)NC(=O)C(Cc1ccc(O)cc1)NC(=O)C(CO)NC(=O)C(Cc1c[nH]c2ccccc12)NC(=O)C(Cc1cnc[nH]1)NC(=O)C1CCC(=O)N1 (stereo not given) | 87.4%
Cc1ccc2nc(NC(=O)CSC(=S)N3CCN(C)CC3)sc2c1 | 116%
O=[N+]([O-])c1ccc(NC(=S)NNC(=S)Nc2ccc(Br)cc2)cc1 | 82.5%
COc1ccc(/C(C#N)=C/c2cccc(OC)c2OC)cc1 | -19.3% (active)
N#C/C(C(=O)c1ccccc1)=C1/C(=O)Nc2ccc(Br)cc21 | 102%
O=C1c2cccc3cccc(c23)C(=O)N1C/C=C/c1ccc2c3c(cccc13)C(=O)N(CCO)C2=O | 79.8%
CCN(CC)CCCC(C)Nc1c2ccc(C)cc2nc2ccc(OC)cc12 (stereo not given) | -65.1% (active)

SMILES | growth
CCc1ccc(CCC(=O)Nc2ncc(Cc3ccccc3)s2)o1 | 28.1%
CCCCCCCCOC(=O)c1c(C)[nH]c(/C=C2\N=C(c3ccc[nH]3)C=C2OC)c1C | -25.7% (active)
CCN(CC)CCOc1ccc(Cl)c(C)c1 | 103%
CCc1ccccc1NC(=O)c1sc2nc3c(cc2c1N)C(=O)CCC3 | 43.3%
O=S(=O)(Oc1ccc(-c2ccc3sccc3c2)cc1)c1ccccc1 | 85.2%
Cc1ccc(N(CSc2ccc(Cl)cc2)CSc2ccc(Cl)cc2)cc1 | 91.5%
Cc1ccc(F)cc1NC(=O)c1cc(Cl)ccc1Nc1ccccc1 | 61.8%
COc1cc2cc(c1Cl)N(C)C(=O)C[C@H](OC(=O)[C@H](C)N(C)C(=O)CCS)C[C@]1(C)O[C@H]1[C@H](C)[C@@H]1C[C@@](O)(NC(=O)O1)[C@H](OC)/C=C/C=C(\C)C2 | 42%
COCc1c(-c2ccc(NC(=O)Nc3cc(C(F)(F)F)ccc3F)c(F)c2)c2c(N)ncnn2c1CN1CCOCC1 | -54.8% (active)
O=C(Nc1ccccc1)Nc1cccc(Oc2nnc(Cl)c3ccccc23)c1 | 0.467% (active)
COc1ccc(Oc2nc(Nc3ccc(N4CCOCC4)cc3)ncc2NC(=O)Nc2cccc(OC)c2)cc1 | 90.1%
O=C1CCCCCCCCC(O)C(O)CCCC(c2cccs2)O1 (stereo not given) | 95.5%
O=C(c1ccccc1)[C@@H](c1ccccc1)[C@]1(O)C(=O)Nc2ccccc21 | 102%
COc1ccc(-c2nnc(SCc3ccc(O)c4ncccc34)n2-c2ccccc2)cc1 | 10.3%
N=c1c2ccccc2nc2n1CCCCC2 | 103%
COC1=C(OC)C(=O)c2ccccc2C1=O | -34% (active)
CCOC(=O)Cn1nnc(-c2ccc(OCc3ccccc3F)cc2)n1 | 90.4%
CCN1C(=O)c2ccc3c4c(ccc(c24)C1=O)C(=O)N(CCCNCc1ccccc1OC)C3=O | -71.4% (active)
COc1ccc(NS(=O)(=O)N2CCCCC2)cc1 | 105%
COc1cc(OC)c2sc(-c3ccc(-n4cncc4-c4ccc(N)cc4)cc3)nc2c1 | 67.3%

Reference: PubChem BioAssay (NCI)
